From PubChem BioAssay AID624058 (Broad Institute, 2012)
Inconclusive results are not listed. The rule behind the calls is not given here.

Assay: P. aeruginosa growth delay with metal chelator, dose response, OD600, EDDHA, ATCC 15692, cherry-pick, set 2 (AID 624058)
Conditions: P. aeruginosa ATCC 15692 with EDDHA, OD600, 24-30 h; series mostly up to 50 µM; growth inhibition: at the top concentration

Growth inhibition, inactive:
CCOC(=O)c1ccc(-c2ccc(CO)o2)cc1 14%, N#Cc1cc(-c2ccccc2)cnc1Cl 30.5%, CCCNS(=O)(=O)c1ccc(OC)c(Cl)c1Cl 11.6%, CCOc1ccc(-n2cccc2C=O)cc1 38.6%, COc1ccccc1C(C#N)c1cccc(Cl)n1 (centres undefined) 8.34%, Cn1cccc1C(C#N)c1cccc(F)c1C#N (centres undefined) -7.44% [at 16 µM], O=CN(c1ccccc1)c1ccc2ccccc2c1 11.5%, N#C/C(=C/c1ccco1)c1nc2ccccc2s1 31.8%, O=C1C2C(C(=O)N1Cc1ccco1)C1C=CC2C12CC2 (centres undefined) 40%, CCOC(=O)/C=C(\C)Sc1cc(=O)oc2ccccc12 19.5%, O=[N+]([O-])c1ccc(N2CCCC2)nc1 53.4%, Cc1ccc(S(=O)c2ccc(C)cc2)cc1 22.7%, CCOC(=O)N1CCN(c2ccc(Cl)cc2)CC1 -3.24%, O=[N+]([O-])c1ccc(N2CCCCC2)nc1 4.26%
